The results in this text go back to PubChem BioAssay.

Experiment [1] is described as follows: optical density shifts of acrAB sulA E. coli – strain DRC41, OD650, 48 h, E. coli filamentation inducer project, primary screen (AID 1152).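 Also: E. coli MC1000 strain DRC41 lacking acrAB efflux pump and sulA.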 The conditions noted are these: higher = more signal, called active from +8 up or from −8 down.
The nature of experiment [2]: probe aLefty1 binding on compound microarray – biochemical, small-molecule microarray, 635/667 nm fluorescence, primary screen (AID 1153).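 Also: score merges spot fluorescence with signal-to-noise ratio from the scanned slide images.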 The conditions noted are these: higher = more signal.
Experiment [3] in a line: plasmodial surface anion channel blockers, osmotic lysis – cell-based, P. falciparum Indochina, OD700, 1 h, primary screen (AID 1154). The conditions noted are these: P. falciparum Indochina infected RBC osmotic lysis, higher = more signal, called active from +8 up or from −8 down.
The nature of experiment [4]: plasmodial surface anion channel blockers, osmotic lysis – cell-based, P. falciparum Indochina, OD700, 2 h, primary screen (AID 1155).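 Also: lysis reports solute entry through the parasite surface anion channel PSAC.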 The conditions noted are these: P. falciparum Indochina infected erythrocytes, higher = more signal, called active from +8 up or from −8 down.
Experiment [5] in a line: changes in parasitized red cell lysis, either direction – P. falciparum Indochina, OD700, 3 h, PSAC antagonist project, primary screen (AID 1156). The conditions noted are these: P. falciparum-infected erythrocytes, osmotic lysis, higher = more signal, called active from +8 up or from −8 down.
Experiment [6] in a line: plasmodial surface anion channel blockers, osmotic lysis – cell-based, P. falciparum Indochina, OD700, 18 h, primary screen (AID 1157). The conditions noted are these: P. falciparum Indochina infected erythrocytes, osmotic lysis OD700, 18 h; higher = more signal, called active from +8 up or from −8 down.
Experiment [7] can be described thus: S6 kinase pathway phospho-S6 level changes – cell-based, A549, cytoblot, luminescence, serum-stimulated, primary screen (AID 1158).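 Also: serum-stimulated A549 lung adenocarcinoma cells; signal is phosphorylated S6 detected by cytoblot immunostaining with HRP secondary.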 The conditions noted are these: 5 h, higher = more signal.
The target of experiment [8] is NADPH oxidase 2 (Homo sapiens) (UniProt P04839). Nature of the experiment: compounds shifting NOX2 Amplex Red fluorescence – cell-based, HEK293-NOX2, PMA-stimulated, NOX inhibitor project, primary screen (AID 1159). Also: test concentration not given here. The conditions noted are these: 45 min, higher = more signal, called active from +8 up or from −8 down.
For experiment [9], the target named is NADPH oxidase 4 (Homo sapiens) (UniProt Q9NPH5). Nature of the experiment: compounds shifting NOX4 Amplex Red fluorescence – cell-based, HEK293-NOX4, tetracycline-induced, NOX inhibitor project, primary screen (AID 1160). The conditions noted are these: HEK293-NOX4, Amplex Red H2O2 fluorescence, 45 min; higher = more signal, called active from +8 up or from −8 down.

For experiment [10], the target named is NADPH oxidase 5 (Homo sapiens) (UniProt Q96PH1). Description: compounds shifting NOX5 Amplex Red fluorescence – cell-based, HEK293-NOX5, NOX inhibitor project, primary screen (AID 1161). The conditions noted are these: HEK293-NOX5, ionomycin, 45 min, higher = more signal.

Calls of active or inactive are those of the source.

NADPH oxidase 2 (Homo sapiens), sequence (P04839 whole entry, looked up): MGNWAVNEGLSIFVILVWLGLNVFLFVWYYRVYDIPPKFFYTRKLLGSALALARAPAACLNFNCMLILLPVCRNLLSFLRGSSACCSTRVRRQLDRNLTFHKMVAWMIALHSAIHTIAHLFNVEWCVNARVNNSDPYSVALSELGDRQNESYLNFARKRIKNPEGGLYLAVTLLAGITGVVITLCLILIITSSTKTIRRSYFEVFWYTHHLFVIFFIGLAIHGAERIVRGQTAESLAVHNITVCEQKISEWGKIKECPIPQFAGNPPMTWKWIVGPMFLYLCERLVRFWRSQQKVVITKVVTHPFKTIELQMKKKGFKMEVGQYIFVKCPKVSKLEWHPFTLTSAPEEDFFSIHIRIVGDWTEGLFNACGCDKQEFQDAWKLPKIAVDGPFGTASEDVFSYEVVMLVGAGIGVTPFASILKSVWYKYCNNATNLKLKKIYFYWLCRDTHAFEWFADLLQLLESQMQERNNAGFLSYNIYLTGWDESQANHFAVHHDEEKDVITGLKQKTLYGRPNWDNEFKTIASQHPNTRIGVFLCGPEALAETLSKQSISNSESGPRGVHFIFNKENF
NADPH oxidase 4 (Homo sapiens), sequence (Q9NPH5 whole entry, looked up): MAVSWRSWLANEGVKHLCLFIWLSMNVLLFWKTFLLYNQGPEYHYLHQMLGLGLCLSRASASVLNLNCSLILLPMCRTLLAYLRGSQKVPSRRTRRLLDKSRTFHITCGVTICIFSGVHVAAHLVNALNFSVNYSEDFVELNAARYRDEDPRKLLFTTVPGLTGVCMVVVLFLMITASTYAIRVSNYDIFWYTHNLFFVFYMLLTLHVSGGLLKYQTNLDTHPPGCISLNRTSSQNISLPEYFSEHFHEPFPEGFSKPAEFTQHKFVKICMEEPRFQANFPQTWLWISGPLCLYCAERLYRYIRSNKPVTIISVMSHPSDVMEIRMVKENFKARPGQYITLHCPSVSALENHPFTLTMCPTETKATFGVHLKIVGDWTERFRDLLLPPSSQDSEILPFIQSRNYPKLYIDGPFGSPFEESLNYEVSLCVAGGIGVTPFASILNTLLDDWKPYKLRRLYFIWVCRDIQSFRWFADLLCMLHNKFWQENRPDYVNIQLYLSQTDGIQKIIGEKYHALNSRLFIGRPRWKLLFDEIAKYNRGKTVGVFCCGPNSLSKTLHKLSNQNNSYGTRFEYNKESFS
NADPH oxidase 5 (Homo sapiens), sequence (Q96PH1 whole entry, looked up): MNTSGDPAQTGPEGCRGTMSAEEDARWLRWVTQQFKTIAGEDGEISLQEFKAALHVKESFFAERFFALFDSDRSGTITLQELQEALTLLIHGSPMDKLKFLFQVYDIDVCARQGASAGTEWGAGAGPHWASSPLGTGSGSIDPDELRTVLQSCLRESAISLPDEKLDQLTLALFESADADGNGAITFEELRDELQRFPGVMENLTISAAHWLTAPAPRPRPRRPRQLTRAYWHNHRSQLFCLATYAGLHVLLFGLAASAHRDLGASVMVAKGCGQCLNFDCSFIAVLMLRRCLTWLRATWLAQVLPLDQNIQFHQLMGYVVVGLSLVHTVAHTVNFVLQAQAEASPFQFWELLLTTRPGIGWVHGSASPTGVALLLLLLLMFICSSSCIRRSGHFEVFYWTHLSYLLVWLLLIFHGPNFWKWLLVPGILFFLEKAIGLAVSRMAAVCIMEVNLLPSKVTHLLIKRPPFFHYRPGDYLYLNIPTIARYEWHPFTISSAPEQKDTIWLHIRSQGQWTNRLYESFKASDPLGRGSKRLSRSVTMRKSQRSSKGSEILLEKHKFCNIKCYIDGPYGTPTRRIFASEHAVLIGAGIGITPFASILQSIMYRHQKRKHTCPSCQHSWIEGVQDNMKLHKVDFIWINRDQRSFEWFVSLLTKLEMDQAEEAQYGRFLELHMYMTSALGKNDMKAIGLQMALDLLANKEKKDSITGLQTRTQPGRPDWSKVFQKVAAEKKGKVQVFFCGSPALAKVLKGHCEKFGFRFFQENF

Regarding `CC(C)C(O)C1C=CC2C(=O)N(C)C(=O)C2N1N1CCCCC1` (stereo not given), the z-score in experiment [1] is -1.77 (inactive); in experiment [3], 0.193 (inactive); in experiment [4], 1.22 (inactive); in experiment [5] it was 0.0667 (inactive); in experiment [6], 1 (inactive); in experiment [7] it was -0.87. Further, the z-score in experiment [8] was -0.569 (inactive); in [9] it was -0.278 (inactive); in experiment [10], -1.52. Further, in experiment [2], the composite z-score is 0.134.

With `C=CC[C@@]1(C(=O)OC)N=C(c2ccc(OCCCO)cc2)O[C@@H]1c1ccccc1CN=[N+]=[N-]`, the z-score in [1] is 1.24 (inactive); in experiment [3] it was 26.9 (active); in [4] it was 18.7 (active); in experiment [5] it was -0.26 (inactive); in [6] it was 3.48 (inactive); in experiment [7], 1.79. Further, the z-score is -4.05 (inactive) in experiment [8], 0.419 (inactive) in experiment [9] and -3.1 in experiment [10]. For the same compound, in [2], the composite z-score is 0.0674.

Turning to `CN(C)CCCC[C@@H]1NC(=O)[C@H]2C[C@@H](C(=O)NCCCCCNC(=O)CS)[C@@H](c3ccc(O)cc3)N2C1=O`, the z-score in experiment [1] was 0.445 (inactive); in [3], 0.93 (inactive); in experiment [4], 0.683 (inactive); in [5], -0.988 (inactive); in experiment [6] it was 0.153 (inactive); in experiment [7], -0.0137. Moreover, the z-score in experiment [8] was 0.394 (inactive); in [9], -0.265 (inactive); in experiment [10] it was 0.877. In experiment [2], this compound came in with a composite z-score of -0.0196.

As for `O=C(NCc1ccccc1)[C@@H]1c2ccccc2C(=O)N(C2CCCCC2)[C@H]1c1ccc(CO)cc1`, the z-score is -0.246 (inactive) in [1]; 2.67 (inactive) in experiment [3]; 0.0744 (inactive) in [4]; 0.473 (inactive) in [5]; 0.475 (inactive) in experiment [6]; -0.127 in experiment [7]. Moreover, the z-score in experiment [8] is -0.245 (inactive); in [9] it was 0.684 (inactive); in [10], 0.725. Further, the composite z-score in experiment [2] was -0.458.

Take `COC(=O)[C@@]1(Cc2ccc(F)cc2)[C@H]2c3cc(C(=O)N(C)C)n(CCc4c[nH]c5ccc(OC)cc45)c3C[C@H]2CN1C(=O)c1ccccc1`: the z-score in experiment [1] is -1.77 (inactive); in experiment [3], 6.52 (inactive); in experiment [4], 0.1 (inactive); in experiment [5], 1.24 (inactive); in experiment [6] it was -0.975 (inactive); in experiment [7] it was 1.87. Further, the z-score in [8] was -3.45 (inactive); in experiment [9], -3.18 (inactive); in [10] it was -5.53. The same compound registered a composite z-score in experiment [2] of 0.441.

Take `CCCNC(=O)[C@@]1(C)c2ccccc2C(=O)N(Cc2cc(F)cc(C(F)(F)F)c2)[C@H]1c1ccc(CO)cc1`: the z-score in [1] is 0.119 (inactive); in experiment [3], 7.04 (inactive); in [4], 0.576 (inactive); in [5] it was 1.03 (inactive); in experiment [6], 0.644 (inactive); in experiment [7], 0.324. For the same compound, the z-score was -1.29 (inactive) in experiment [8], -1.51 (inactive) in experiment [9] and -2.07 in experiment [10]. The composite z-score in [2] was -0.252.

On to `CC(C)[Si]1(C(C)C)O[C@@H](c2ccccc2)c2cc(-c3ccc(-c4ccc(Cl)c(Cl)c4)o3)nc(CCc3ccccc3)c21`, for which the z-score in experiment [1] was -0.792 (inactive); in experiment [3] it was 3.36 (inactive); in experiment [4], 0.652 (inactive); in experiment [5] it was -0.443 (inactive); in experiment [6] it was -0.0811 (inactive); in [7], -0.507. Besides, the z-score in experiment [8] was 0.903 (inactive); in [9], 0.928 (inactive); in experiment [10] it was 0.44. The compound further yielded a composite z-score in experiment [2] of -0.0428.

With `O=C1C2C=CC(C(O)c3ccc(B(O)O)cc3)N(Nc3ccc([N+](=O)[O-])cc3)C2C(=O)N1c1ccccc1` (stereo not given), the z-score in experiment [1] was -1.07 (inactive); in experiment [3], 2.01 (inactive); in experiment [4] it was 1.21 (inactive); in [5] it was 0.136 (inactive); in [6], 0.606 (inactive); in experiment [7] it was -0.537. In addition, the figures for the z-score in experiment [8], in experiment [9] and in [10] were -1.73 (inactive), -0.374 (inactive) and -3.79, respectively. In [2], this compound yielded a composite z-score of 0.363.

In the case of `O=C1O[C@@H](c2ccccc2)[C@@H](c2ccccc2)N2[C@@H](c3ccc(O)cc3)[C@]3(C(=O)Nc4ccccc43)[C@@H](C(=O)N3CCCCCCC3)[C@H]12`, the z-score in [1] was -0.779 (inactive); in experiment [3], 0.571 (inactive); in experiment [4], -0.0476 (inactive); in experiment [5] it was -1.25 (inactive); in experiment [6] it was 0.516 (inactive); in experiment [7] it was -0.274. Also, the z-score was 0.915 (inactive) in experiment [8], 0.522 (inactive) in experiment [9] and 1.57 in experiment [10]. Moreover, the composite z-score in [2] turned out to be 2.88.

Take `O=C1O[C@@H](c2ccccc2)[C@@H](c2ccccc2)N2[C@@H](c3ccc(O)cc3)[C@]3(C(=O)Nc4ccc(C#CCCO)cc43)[C@@H](C(=O)O)[C@H]12`: the z-score was 0.742 (inactive) in [1]; 2.28 (inactive) in experiment [3]; 0.62 (inactive) in experiment [4]; 1.22 (inactive) in [5]; 0.614 (inactive) in experiment [6]; -0.29 in experiment [7]. The z-score was 0.645 (inactive) in experiment [8], -1.2 (inactive) in experiment [9] and 1.21 in experiment [10]. Further, in [2], the composite z-score was determined as 1.99.

For the compound `O=C1c2ccccc2[C@](Cc2ccccc2I)(C(=O)O)[C@H](c2ccc(CO)cc2)N1Cc1ccccc1C(F)(F)F`, the z-score was -0.0668 (inactive) in [1]; 3.59 (inactive) in experiment [3]; 1.01 (inactive) in experiment [4]; 0.737 (inactive) in experiment [5]; 0.915 (inactive) in experiment [6]; -0.419 in [7]. The z-score was 1.66 (inactive) in [8], -0.832 (inactive) in [9] and -0.533 in [10]. This compound also had a composite z-score in [2] of 0.215.

On to `Cc1ccc(S[C@]2(C(=O)NCCCN(C)C)CC(=O)N(Cc3ccccc3)[C@@H]2c2ccc(CO)cc2)cc1`, for which the z-score in experiment [1] is 0.239 (inactive); in [3], 2.24 (inactive); in [4], 0.077 (inactive); in experiment [5], 1.5 (inactive); in [6] it was 0.013 (inactive); in experiment [7], 0.161. For the same compound, the values for the z-score in [8], in experiment [9] and in experiment [10] were -3.38 (inactive), 0.6 (inactive) and 1.89, respectively. Moreover, the composite z-score in experiment [2] was determined as 0.136.

Regarding `C=C[C@@H](C)[C@@H](OC(=O)Nc1ccc(OC)cc1)c1ccc(O)c2ccccc12`, the z-score in [1] is 0.0598 (inactive); in [3], 2.46 (inactive); in experiment [4] it was 0.661 (inactive); in [5], 0.0162 (inactive); in [6] it was 0.354 (inactive); in experiment [7] it was 0.382. Moreover, the z-score in experiment [8] is -5.9 (inactive); in experiment [9] it was -1.81 (inactive); in experiment [10], -0.437. Moreover, in [2], the composite z-score is -0.0222.

Consider `O=C(NCC(O)CO)[C@@]1(Cc2ccccc2)N=C(c2ccc(OCCCO)cc2)O[C@H]1c1ccccc1` (stereo not given in full), for which the z-score in experiment [1] is 0.931 (inactive); in [3] it was 19.8 (active); in experiment [4], 3.69 (inactive); in [5] it was 1.88 (inactive); in experiment [6], 1.28 (inactive); in experiment [7], -0.142. In addition, the z-score in experiment [8] is -0.513 (inactive); in experiment [9], 1.63 (inactive); in experiment [10], 1.16. The composite z-score in [2] worked out at 0.828.
